# Values joined by “and” are separate entries in the source; they are usually repeats but may differ in a detail not shown here. Equal values may be shown once. Results filed as inconclusive are left out. Active and inactive are the calls of the source. Unless noted, calls come from the whole dose curve; as a rule, active = well fitted curve in the direction sought with a large enough effect; inconclusive = small, poorly fitted or top-dose-only effect, or another doubt; inactive = no such curve, though single readings can be large; an effect the other way counts as inactive or inconclusive.
# Key:
# [1] = Cytotoxicity counterscreen for NFkB agonists and antagonists (AID 624476); note: potency is the fitted concentration of half-maximal effect
# [2] = qHTS Assay for Identification of Small Molecule Agonists for NFkB Signaling Pathway. (AID 624478);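 note: compounds tested together with TNF alpha at its EC50 of 10 pM; 0% is about no effect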
# Procedure, shortened: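 Activators were sought in reporter cells stimulated at the TNF alpha EC50 (10 pM final). Compound and cytokine were co-incubated 5 hours at 37 C before beta-lactamase substrate detection by dual-emission fluorescence.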
# [3] = qHTS Assay for Identification of Small Molecule Antagonists for NFkB Signaling Pathway. (AID 624479; calls by dose curve;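 note: pathway stimulated with TNF alpha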; note: potency is the fitted concentration of half-maximal effect)
# [4] = Cell Proliferation Assay against the TMD8 Cell Line (AID 651645); conditions: TMD8 DLBCL cell line proliferation/viability; at 46.1 µM (top of the series);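 note: cells exposed to compound for 48 h before reading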
# Procedure, shortened: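 TMD8 ABC DLBCL cells, 500 per well in phenol red-free RPMI with 5% FBS, were treated with compound by pin transfer and incubated 48 hours at 37C, 5% CO2. Viability was read by CellTiter-Glo luminescence, normalised to DMSO (100%) and 9.2 uM bortezomib (0%).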
# [5] = Cell Proliferation Assay against the HBL1 Cell Line (AID 651646); conditions: HBL1 DLBCL cells; at 46.1 µM (top of the series);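 note: cells exposed to compound for 48 h before reading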
# Procedure, shortened: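 CellTiter-Glo luminescence after 48 h compound exposure at 37C gives percent activity, with DMSO as 100% and 9.2 uM bortezomib final as 0%. Cells: 500 log-phase HBL1 per well, RPMI plus 5% FBS.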
# [6] = Cell Proliferation Assay against the TMD8 Cell Line (Caspase readout at 8 hrs) (AID 651713); note: potency is the fitted concentration of half-maximal effect
# Procedure, shortened: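 Caspase 3/7 activation in ABC DLBCL TMD8 cells is measured by luminescence after an 8 h compound exposure at 37C. Relative light units are scaled between DMSO (0%) and 9.2 uM final bortezomib (100%).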
# [7] = Cell Proliferation Assay against the TMD8 Cell Line (Caspase readout at 16 hrs) (AID 651712); note: potency is the fitted concentration of half-maximal effect
# Procedure, shortened: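 Caspase-Glo luminescence measured apoptosis after a 16 h, 37 C compound exposure of TMD8 cells (500 cells/well, 5% FBS RPMI). DMSO set 0% and bortezomib at 9.2 uM final set 100% activity.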
# [8] = HTS Assay for Allosteric Antagonists of the Human D2 Dopamine Receptor: Hit Validation in HTRF (AID 624455);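 note: stable D1 dopamine receptor cell line scored for blocking the D1 response; % is set by controls: 0 for no effect and ±100 for the full control effect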
# Procedure, shortened: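 Inhibition of the D1-mediated response is measured by HTRF in cells that stably express the D1 dopamine receptor. Compounds reaching this step are hits from calcium-flux antagonism testing at EC80 dopamine in inducible Hek293 Trex D2 cells.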
Structure (SMILES),Potency [1],outcome [2],Potency [3],viability (% of control) [4],"viability, percent of control [5]",Potency [6],Potency [7],outcome [8]
Cc1cccc(C=NNc2cc(N3CCOCC3)nc(OCCc3ccccn3)n2)c1,inactive,inactive,21.1 µM (active),0.274%,0.729%,–,–,–
COc1cccc2nc(-c3cccs3)nc(NN3C(=O)C=C(C)C3=O)c12,inactive,inactive,0.841 µM (active),3.01%,3.09%,0.166 µM (active),–,–
CC(NCc1ccc2c(c1)nc(NC(=O)c1ccc(-c3cn[nH]c3)s1)n2CC(C)(C)O)C(C)(C)C (stereo unspecified),0.332 µM (active),inactive,0.0266 µM (active),1.7%,1.76%,0.332 µM (active),–,–
CNC(=O)c1cc(Oc2ccc(NC(=O)Nc3cc(C(C)(C)C)nn3-c3ccc4ncccc4c3)c(F)c2)ccn1,2.64 µM (active),inactive,0.0421 µM (active),2.72%,58.7%,–,inactive,–
COc1ccc(C=Cc2cc(OC)c(OC)c(OC)c2)cc1O,inactive,inactive,inactive,0.872%,20.5%,–,1.5 nM (active),–
COC(=O)[C@]12CCC(C)(C)C[C@@H]1[C@@H]1C(=O)C=C3[C@@]4(C)C=C(C#N)C(=O)C(C)(C)[C@@H]4CC[C@@]3(C)[C@]1(C)CC2,1.32 µM (active),inactive,0.595 µM (active),–,–,–,–,–
Cc1[nH]nc2ccc(-c3cncc(OC[C@@H](N)Cc4ccccc4)c3)cc12,4.69 µM (active),inactive,0.168 µM (active),-0.774%,4.82%,2.35 µM (active),1320 nM (active),–
Nc1nc(Nc2ccc(S(N)(=O)=O)cc2)nn1C(=O)c1c(F)cccc1F,9.35 µM (active),inactive,0.473 µM (active),6.19%,49.5%,14.8 µM (active),5260 nM (active),–
CN(c1ncccc1CNc1nc(Nc2ccc3c(c2)CC(=O)N3)ncc1C(F)(F)F)S(C)(=O)=O,10.5 µM (active),inactive,1.49 µM (active),-0.0421%,40.9%,8.33 µM (active),–,–
CC(C)CC(=O)Nc1n[nH]c2c1CN(C(=O)C1CCN(C)CC1)C2(C)C,2.35 µM (active),inactive,0.266 µM (active),4.73%,49.6%,2.35 µM (active),–,–
Cc1cnc(-c2cnc(NCCNc3ccc(C#N)cn3)nc2-c2ccc(Cl)cc2Cl)[nH]1,inactive,inactive,14.9 µM (active),9.76%,22.7%,–,–,–
Cn1c2cc(S(C)=O)sc2c2cnn(Cc3cccc(N)c3)c(=O)c21 (stereo unspecified),inactive,inactive,16.8 µM (active),110%,93.3%,inactive,inactive,–
O=C(NC1CCNCC1)c1[nH]ncc1NC(=O)c1c(Cl)cccc1Cl,209 nM (active) and 296 nM (active),inactive,33.5 nM (active) and 66.8 nM (active),1.51% and 1.72%,45.8% and 42.8%,332 nM (active) and 264 nM (active),118 nM (active),–
COc1cc2c(Oc3ccc(-c4cnc(Nc5ccc(F)cc5)n(C)c4=O)cc3F)ccnc2cc1OCCCN1CCOCC1,29.6 µM (active),inactive,18.8 µM (active),1.34%,1.76%,–,16600 nM (active),–
CN(C)CC=CC(=O)Nc1cc2c(Nc3ccc(F)c(Cl)c3)ncnc2cc1O[C@H]1CCOC1,29.6 µM (active),inactive,13.3 µM (active),0.0294%,1.34%,–,–,–
N#Cc1c(O)c2c(-c3ccc(-c4ccccc4O)cc3)csc2[nH]c1=O,inactive,inactive,inactive,112%,114%,inactive,inactive,–
O=c1c2ccccc2nc2n1CCc1c-2[nH]c2ccccc12,–,–,–,–,–,–,–,inactive
O=C(O)c1ccc2cc(-c3ccc(O)c(C45CC6CC(CC(C6)C4)C5)c3)ccc2c1,0.118 µM (active),inactive,14.9 µM (active),2.27%,1.91%,–,–,–
C1Cc2[nH]nc(-c3nn[nH]n3)c2C1,inactive,inactive,inactive,103%,91.7%,inactive,inactive,–
CC1(C)OC2=C(C(=O)c3ccccc3C2=O)[C@H](NCc2ccccc2)[C@H]1O,5.26 µM (active),inactive,3.75 µM (active),5.62%,6.45%,–,inactive,–
CC(C)[C@H](C(=O)Nc1ccc(C(=O)NO)cc1)c1ccccc1,18.7 µM (active),inactive,inactive,0.267%,0.0861%,–,166 nM (active),–
COc1cc2c(Oc3ccc(NC(=O)C4(C(=O)Nc5ccc(F)cc5)CC4)cc3F)ccnc2cc1OCCCN1CCOCC1,16.6 µM (active),inactive,16.8 µM (active),2.25%,3.9%,–,inactive,–

# Source: PubChem BioAssay (NCATS)
